In the library only some 19% were active in any assay of this set; here they are far more common.
TDP1 cell noCPT: qHTS for Inhibitors of human tyrosyl-DNA phosphodiesterase 1 (TDP1): qHTS in cells in absence of CPT. DT40 Tdp1-/- hTDP1 cells, no CPT, ATP luminescence, 48 h. Potency, µM (series often up to 46.2 µM), without a hit: top-dose activity change, negative = growth inhibition, hits mostly inhibitors. actives 15% (n = 420,000); further: potency means the concentration at half of the fitted maximal effect; nearly all actives have a fitted effect of over 55% in size
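Chicken DT40 Tdp1-/- cells stably complemented with human TDP1 were seeded at 400 cells/well with DMSO in place of 20 nM camptothecin. After compound pinning, cells grew at least 48 hr at 37 °C; viability read by CellTiter-Glo luminescence.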
HT1080 IDH1KD tx: HT-1080 IDH1 knockdown cell toxicity (counter line); HT-1080 IDH1 knockdown viability, ATP luminescence, 48 h; Potency, µM (titrated, usually from 46.1 µM), for inactives: at the top dose activity, negative = toxicity, actives largely listed as cytotoxic; actives 2% (n = 360,000); AID 686971;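 further: potency means the concentration at half of the fitted maximal effect; 0% = DMSO wells and -100% = cell-free medium wells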
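Using the IDH1-knockdown HT-1080 line run in the same batch and compound series as the NT line, viability after 48 h at 37 °C was determined by CellTiter-Glo luminescence and expressed as % activity.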
ELG1 repair inh: inhibitors of ELG1-dependent DNA repair in HEK293T cells; AID 504467; actives 2.3% (n = 330,000); Potency, µM (doses to about 46.1 µM), for inactives: top-dose activity change, negative = inhibition, actives largely listed as inhibitors; HEK293T ELG1-luciferase reporter, luminescence, 16 h; DNA damage induced by 5-fluorouridine; further: potency means the concentration at half of the fitted maximal effect; nearly all actives have a fitted effect of over 55% in size
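Quantitative HTS, concentration-response format. 2,000 cells/well co-treated with 5-fluorouridine and compound, 16 hr in 5% CO2 at 37 °C; ONE-Glo luminescence read after 30 min.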
TDP1 cell CPT: DT40-hTDP1 cell growth loss with CPT. chicken DT40 Tdp1-/-;hTDP1 cells + 20 nM CPT, ATP luminescence, 48 h. Potency, µM (series often up to 46.2 µM), without a hit: top-dose activity change, negative = growth inhibition, usual class: inhibitors. actives 12% (n = 420,000); further: potency means the concentration at half of the fitted maximal effect; nearly all actives have a fitted effect of over 55% in size
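Cell growth measured by CellTiter-Glo luminescence after a minimum 48 h, 37 C compound exposure with 20 nM CPT in Tdp1-knockout DT40 cells stably expressing hTDP1, seeded 400/well; qHTS titration format.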
HT1080-NT tox: kills 2HG-producing HT-1080-NT fibrosarcoma cells; HT-1080-NT fibrosarcoma viability, CellTiter-Glo ATP luminescence, 48 h; Potency, µM (titrated, usually from 46.1 µM), for the others: top-dose activity, negative = less viability, usual class: cytotoxic; actives 1.6% (n = 360,000);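 further: NT is the 2HG producing partner of a matched IDH1 knockdown line; potency means the concentration at half of the fitted maximal effect; 0% = DMSO-treated cells and -100% = media-only wells without cells; nearly all actives have a fitted effect of over 55% in size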
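Fibrosarcoma NT cells, 750 per well in 5% FBS RPMI, were exposed to compound for 48 hours. Viability: CellTiter-Glo luminescence.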
IL-1B inflam inh: blocks inflammasome-driven IL-1 beta release; THP-1 LPS/ATP IL-1B secretion, AlphaLISA, 16 h; stronger effect = lower value; activity change, % at 57.5 µM; actives 4.7% (n = 360,000); in the data active means activity change below about -50%; inconclusive means mostly about -30% to -49%
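THP-1 cells pretreated 1 hr with compounds (up to 57.5 uM final), then stimulated with LPS (250 ng/mL final) plus ATP (1.25 mM final); secreted IL-1B measured by AlphaLISA after 16 hr, decreased signal indicating inhibition.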
Starred values were filed as active, the others as inactive; [ ] = remark or other dose. Unless noted, the call rests on the fitted dose curve; in most records, active means well fitted curve in the direction sought with a large enough effect; inconclusive means small, poorly fitted or top-dose-only effect, or another doubt; inactive means no such curve, though single readings can be large; an effect the other way counts as inactive or inconclusive. Unless noted, on the % scale 0 is the no-effect control and ±100 the full control effect.

Screening CCN(CC(=O)NCCc1ccc(S(N)(=O)=O)cc1)Cc1nc2ccccc2c(=O)[nH]1 returned TDP1 cell noCPT inconclusive, HT1080 IDH1KD tx 0.1%, ELG1 repair inh 3.2%, TDP1 cell CPT 20.6µM*, HT1080-NT tox 7.6% and IL-1B inflam inh 15.0.
Nc1nc2ccccc2n1S(=O)(=O)c1ccc([N+](=O)[O-])cc1 was read as TDP1 cell noCPT 20.6µM*, HT1080 IDH1KD tx inconclusive, TDP1 cell CPT 29.1µM*, HT1080-NT tox -27.7% and IL-1B inflam inh 10.1.
`CC(=O)Nc1ccc(CN2C(=O)C(C)(C)ON=C2c2ccc(NC(C)=O)cc2)cc1` gave TDP1 cell noCPT 7.9%, HT1080 IDH1KD tx 16.5%, TDP1 cell CPT 7.6%, HT1080-NT tox 14.5% and IL-1B inflam inh -15.5.
COc1ccc(C(=O)N(Cc2cc3cccc(C)c3nc2N(C)C)CC2CCCO2)cc1 (centres undefined) was read as TDP1 cell noCPT -4.1% and TDP1 cell CPT -2.9%[9.04 µM].
Screening COc1cccc(-c2nc3cc(SC)ccc3cc2CN(C(=O)c2csc(C)n2)C2CC2)c1 returned TDP1 cell noCPT inconclusive and TDP1 cell CPT -14.5%[9.04 µM].
COc1ccc(NC(=O)c2c(NC(=O)CNCc3ccco3)sc3c2CCC3)c(OC)c1 was read as TDP1 cell noCPT 20.6µM*, HT1080 IDH1KD tx -0.5%, ELG1 repair inh inconclusive, TDP1 cell CPT inconclusive, HT1080-NT tox -0.6% and IL-1B inflam inh -0.5.
For Cc1ccc(C)c(N2CCN(C(=O)c3cc4c(=O)n(Cc5ccco5)ccc4nc3C)CC2)c1 the results were TDP1 cell noCPT 16.4µM* and TDP1 cell CPT inconclusive.
COc1ccc(NC2c3ccccc3C(=O)N2c2ccccn2)cc1Cl (centres undefined) was read as TDP1 cell noCPT inconclusive, HT1080 IDH1KD tx 2.7%, ELG1 repair inh 7.2%, TDP1 cell CPT -18.9%, HT1080-NT tox -1.1% and IL-1B inflam inh inconclusive.
Screening Fc1cccc(Nc2cc(-n3cccn3)ncn2)c1 returned TDP1 cell noCPT 10.3µM*, HT1080 IDH1KD tx -25.2%, ELG1 repair inh 2.6%, TDP1 cell CPT 20.6µM*, HT1080-NT tox -7.3% and IL-1B inflam inh 13.0.
For CCOC(=O)N1CCN(S(=O)(=O)c2ccc(F)c(C(=O)Nc3ccc(C)c(Cl)c3)c2)CC1 the results were TDP1 cell noCPT 20.6µM*, HT1080 IDH1KD tx -3.0%, ELG1 repair inh inconclusive, TDP1 cell CPT 16.4µM*, HT1080-NT tox -5.1% and IL-1B inflam inh -69.7*.
`O=C(O)c1cccc2c1Cc1cc(Cl)ccc1-2` gave TDP1 cell noCPT -21.5%, HT1080 IDH1KD tx 1.8%, TDP1 cell CPT inconclusive, HT1080-NT tox 12.3% and IL-1B inflam inh 8.8.
Screening O=c1c(S(=O)(=O)c2cccc(Cl)c2)cn(Cc2ccccc2)c2cc(N3CCOCC3)c(F)cc12 returned TDP1 cell noCPT -25.9% and TDP1 cell CPT inconclusive.
For O=C(c1ccc(-c2ccccc2)cc1)N1CCN(c2ccc3c(c2)C2CC3CCN2C(=O)OCc2ccccc2)CC1 (centres undefined) the results were TDP1 cell noCPT inconclusive, HT1080 IDH1KD tx -6.1%, TDP1 cell CPT inconclusive, HT1080-NT tox 2.1% and IL-1B inflam inh -8.3.
For CCCCn1c2ccccc2c2nnc(SCCN3CCCCC3)nc21 the results were TDP1 cell noCPT 16.4µM*, HT1080 IDH1KD tx 0.5%, ELG1 repair inh 4.6%, TDP1 cell CPT inconclusive, HT1080-NT tox -2.8% and IL-1B inflam inh -9.7.
O=C(N/N=C/c1cccc2nccnc12)c1ccncc1 was read as TDP1 cell noCPT inconclusive, HT1080 IDH1KD tx inconclusive, ELG1 repair inh 2.9%, TDP1 cell CPT inconclusive, HT1080-NT tox -22.8% and IL-1B inflam inh 33.3.
Cn1cccc1/C=N/n1c(-c2ccc(C(C)(C)C)cc2)n[nH]c1=S was read as TDP1 cell noCPT 8.2µM*, HT1080 IDH1KD tx -7.6%[9.24 µM], ELG1 repair inh inconclusive, TDP1 cell CPT 8.2µM*, HT1080-NT tox inconclusive and IL-1B inflam inh 45.2.
For CCOc1ccccc1NC(=O)C1CCN(c2nc(-c3ccc(OC)cc3)no2)CC1 the results were TDP1 cell noCPT -23.9%, HT1080 IDH1KD tx 13.5%, ELG1 repair inh 2.5%, TDP1 cell CPT inconclusive, HT1080-NT tox 1.8% and IL-1B inflam inh 6.2.
For Cc1cccc(N(C)S(=O)(=O)c2c(C)noc2C)c1 the results were TDP1 cell noCPT inconclusive, HT1080 IDH1KD tx -0.2%, ELG1 repair inh -5.0%, TDP1 cell CPT -5.0%, HT1080-NT tox -9.1% and IL-1B inflam inh 13.6.
Screening CC(NC(=O)COC(=O)CN1C(=O)C2CCCCC2C1=O)c1ccccc1 (centres undefined) returned TDP1 cell noCPT -14.2%, HT1080 IDH1KD tx 8.5%, ELG1 repair inh 4.9%, TDP1 cell CPT -25.6%, HT1080-NT tox 1.9% and IL-1B inflam inh -4.9.
O=C1Nc2cc(C(=O)NCCCN3CCCC3)ccc2S/C1=C/c1cccc(Cl)c1 was read as TDP1 cell noCPT inconclusive, HT1080 IDH1KD tx inconclusive, TDP1 cell CPT 6.51µM*, HT1080-NT tox -29.6% and IL-1B inflam inh -4.0.
CC1CCN(C(C)C(=O)Nc2ccc(S(=O)(=O)N3CCCC3)cc2)CC1 (centres undefined) was read as TDP1 cell noCPT -13.8%, HT1080 IDH1KD tx 2.5%, ELG1 repair inh 9.5%, TDP1 cell CPT -21.2%, HT1080-NT tox 1.7% and IL-1B inflam inh -15.1.

Screening results: PubChem, National Center for Advancing Translational Sciences (NCATS)
